The record followed here is PubChem BioAssay AID492998 (Southern Research Specialized Biocontainment Screening …, 2010).

Hit rate of the full screen: of about 2,300 compounds, about 550 (24%) were called active. No rule for the calls is given here. The list is a sample of the results. Entries with a potency or affinity are not part of this list.

A short description of the experiment: Vero E6 cell cytotoxicity, dose response, cytotoxicity control for non-replicating M. tuberculosis project, secondary assay (AID 492998). The settings on record: series mostly up to 20 µM.
In the case of `CC1(C)CC(=O)C(C2NCCc3ccccc32)=C(O)C1` (stereo not given), the compound was classed as inactive.

As to `CCCOc1ccc(N2CC(C(=O)Nc3ccccn3)CC2=O)cc1` (stereo not given), the outcome was inactive.

Turning to `COc1ccc(/C=N/NC(=O)C(=O)NCc2cccnc2)cc1OC`, the compound was classed as inactive.

In the case of `COc1cc(OC)c2c(OC)cccc2n1`, the outcome was inactive.

For the compound `CC(C)(C)Sc1ccc2nc3c(n2c1)CCCC3`, the compound was classed as inactive.

As for `CC(/C=C/c1ccc2c(c1)OCO2)=N/NC(=O)C1COc2ccccc2O1` (stereo not given), the compound was called inactive.

With `CCOC(=O)Cn1nc(/C=C/c2ccccc2)ccc1=O`, the result was inactive.

Regarding `CCOc1cccc2cc(C(=O)NC(C)c3ccccc3)c(=N)oc12` (stereo not given), the outcome was inactive.

As for `O=C(Nc1nnc(C2=COCCO2)o1)c1cccc(C(F)(F)F)c1`, the result was inactive.

As to `O=C(N/N=C/c1ccc(O)cc1)c1cccc(C(F)(F)F)c1`, the outcome was inactive.

As to `Nc1ccccc1Nc1ccccc1`, the outcome was inactive.

As for `CCCCCCOC(=O)C(C#N)c1nc2ccccc2nc1N1CCN(CC)CC1` (stereo not given), the result was inactive.

Turning to `CCCn1c(O)c(N=NC(=O)c2ccco2)c2ccccc21`, the compound was classed as inactive.

With `CCc1ccc(N2C(=O)CC(N3CCC(C(=O)OC)CC3)C2=O)cc1` (stereo not given), the call was inactive.

For `O=C(NCCc1c[nH]c2ccccc12)c1cc2ccccc2oc1=O`, the compound was classed as inactive.

`O=C(CNC(=O)c1ccccc1)OC1CCCCC1`: the outcome was inactive.

For `Cc1cc(C)cc(OCC(=O)N/N=C/c2ccc([N+](=O)[O-])o2)c1`, the result was inactive.

With `CCCCCCCC(=O)N/N=C/c1ccc([N+](=O)[O-])o1`, the compound was called inactive.

As to `O=C(CCSc1nnc(-c2ccccc2)o1)N1CCOCC1`, the compound was classed as inactive.

With `Cc1cc(C)n2nc(N)c(N=Nc3ccccc3)c2n1`, the outcome was inactive.

On to `CCC(C)n1nnc2c(=O)oc3ccccc3c21` (stereo not given), for which the compound was called inactive.

Regarding `CCOc1ccc(NC(=O)COC(=O)C2(C)CC2(Cl)Cl)c([N+](=O)[O-])c1` (stereo not given), the compound was classed as inactive.

Take `N#Cc1cc(N)ccc1-n1cccc1`: the outcome was inactive.

With `N/C(=N\OC(=O)CC1CCCCC1)c1ccncc1`, the outcome was inactive.

Take `CC(C)CN1C(=O)CC(Sc2ccccc2C(=O)O)C1=O` (stereo not given): the result was inactive.

In the case of `O=C1CC(N2CCC(c3nc4ccccc4o3)CC2)C(=O)N1` (stereo not given), the call was inactive.

For `COc1ccccc1NC(=O)CCN1CCN(c2ccc(Cl)cc2)CC1`, the result was inactive.

As for `CC(C)n1c(=S)[nH]c2ccccc2c1=O`, the compound was classed as inactive.

Consider `Cc1ccc(C(=O)N/N=C\c2ccc[nH]2)cn1`, for which the outcome was inactive.

In the case of `Cc1ccc(C(=O)N/N=C\c2ccc(-c3ccc(Cl)cc3)o2)cn1`, the compound was called inactive.

In the case of `O=C(N/N=C/c1ccc(Br)s1)c1cccnc1`, the compound was called inactive.

Consider `O=C(N/N=C/c1ccc([N+](=O)[O-])s1)c1ccccc1`, for which the result was inactive.

For `Cc1ccc(C(=O)N/N=C/C=C/c2ccccc2)cc1`, the compound was classed as inactive.

Consider `Cn1cccc1/C=N/NC(=O)c1ccncc1`, for which the call was inactive.

For the compound `COc1cccc(-c2nc(C=O)cs2)c1`, the compound was classed as inactive.

As for `CCCOc1ccc(N2C(=O)CC(N3CCCC(C(=O)N4CCCC4)C3)C2=O)cc1` (stereo not given), the outcome was inactive.

As for `COC(=O)CN(C#N)c1nc(SC)nc(N(C)C)n1`, the call was inactive.

For `CC(C)C[C@H]1CN=C(Nc2ccccc2)N1CCCC1CCCCC1`, the call was inactive.

As for `CCSc1nc(O)c(C2OC(=O)c3c2ccc(OC)c3OC)c(=O)n1-c1ccccc1` (stereo not given), the outcome was inactive.

Turning to `CCOc1cccc2cc(C(=O)Nc3nccs3)c(=O)oc12`, the compound was called inactive.

As for `O=C(CN1CCC(NC(=O)c2cccc(F)c2)CC1)Nc1ccc(Br)cc1`, the outcome was inactive.

Consider `O=C(N/N=C/c1ccc(Br)s1)c1ccncc1`, for which the result was inactive.

For the compound `Cc1ccc(/C=N/NC(=O)c2ccncc2)s1`, the compound was classed as inactive.

As for `Cc1onc(-c2ccccc2)c1C(=O)Nc1nnc(COc2ccc(Cl)cc2)s1`, the outcome was inactive.

Consider `CC(=O)N1N=C(c2ccccc2)OC1c1ccc([N+](=O)[O-])s1` (stereo not given), for which the outcome was inactive.

Take `O=C(Nc1ccccc1)c1cc2ccccc2o1`: the outcome was inactive.

Take `CN(C)Cc1ccccc1Sc1ccc(Br)cc1`: the outcome was inactive.

On to `CC(C)(NO)/C(=N\O)c1ccccc1`, for which the compound was called inactive.

In the case of `CCCOC(=O)c1ccc(-c2ccc(C=O)o2)cc1`, the result was inactive.

On to `Cc1ccc2nc3c(c(N)c2c1)CCN3c1ccccc1`, for which the result was inactive.

With `C=C(C)C1Cc2c(C)nn(-c3nc(C)cc(C)n3)c2C1` (stereo not given), the compound was classed as inactive.

Take `CCc1nnc(N/N=C/c2ccc(-c3ccc([N+](=O)[O-])cc3)o2)n1N`: the outcome was inactive.

As to `Cc1cccc(NC(=O)COC(=O)c2cc3ccccc3oc2=O)c1`, the call was inactive.

As for `CCOc1cccc2cc(C(=O)NCc3ccccc3)c(=N)oc12`, the outcome was inactive.

With `Cc1ccc(N=Nc2c(C)[nH]n(C(N)=S)c2=O)cc1C`, the outcome was inactive.

In the case of `O=C(c1ccc(-c2ccc([N+](=O)[O-])cc2)o1)N1CCN(S(=O)(=O)c2cccs2)CC1`, the call was inactive.

Turning to `COc1cccc(NC(=O)c2ccc(-c3ccc([N+](=O)[O-])cc3)o2)c1`, the compound was classed as inactive.

Turning to `COc1ccccc1C(=O)OCC(=O)Nc1ccc(Cl)cn1`, the result was inactive.

As for `CC(C)(C)NC(=O)c1ccc(NC(=O)c2ccccc2-c2ccccc2C(=O)O)cc1`, the result was inactive.

Turning to `CN1CCC(O)(c2ccc(Cl)cc2)C(C(=O)c2ccc(Cl)cc2)C1` (stereo not given), the result was inactive.

As to `Cc1nnc(NC(=O)c2ccc3ccccc3c2)o1`, the compound was classed as inactive.

As to `Cc1nc(Cl)nc(N(C)c2ccccc2)c1[N+](=O)[O-]`, the outcome was inactive.

`O=C(Cn1cc([N+](=O)[O-])nc1[N+](=O)[O-])N1CCN(c2ccccc2)CC1`: the compound was classed as inactive.

`N/C(=N/OC(=O)c1ccc(Cl)cc1)c1ncc([N+](=O)[O-])s1`: the call was inactive.

For the compound `Cc1cc(C=C2C(=O)NC(=S)NC2=O)c(C)n1C1CCCC1`, the compound was classed as inactive.

On to `CSc1nc2ccc(NC(=O)C3CC(=O)N(Cc4ccccc4)C3)cc2s1` (stereo not given), for which the compound was classed as inactive.

As for `CC1CCN(CCc2nc3cc(NC(=O)COc4ccc(Cl)cc4)ccc3n2C)CC1`, the compound was classed as inactive.

Turning to `NC(=S)n1[nH]c(-c2ccc([N+](=O)[O-])cc2)c(N=Nc2ccc(O)cc2)c1=O`, the result was inactive.

In the case of `COC(=O)c1ccc(CSc2nnc(-c3ccncc3)o2)o1`, the compound was classed as inactive.

Turning to `CCOC(=O)COc1ccc(/C=C2\NC(=S)N(CC)C2=O)cc1`, the call was inactive.

Regarding `FC(F)(F)c1ccc(NCCc2ccccc2)nc1`, the compound was classed as inactive.

`O=C(COc1ccc(F)cc1)N/N=C/c1cccc2cccnc12`: the outcome was inactive.

Take `O=C1/C(=C/c2cccs2)COc2ccccc21`: the compound was classed as inactive.

As to `Brc1ccc(OCCCCN2CCCCC2)cc1`, the result was inactive.

Consider `Cc1occc1C(=O)N/N=C/C(Br)=C\c1ccccc1`, for which the compound was classed as inactive.

Turning to `O=C(CN1CCCCC1)Nc1nnc(-c2ccc([N+](=O)[O-])cc2)s1`, the outcome was inactive.

Consider `N#Cc1nc(-c2cccs2)oc1NCCc1ccccc1`, for which the compound was called inactive.

In the case of `COc1cc(N=c2ssnc2Cl)cc(OC)c1OC`, the outcome was inactive.

Take `O=C1Nc2cc(C(=O)NCCCN3CCOCC3)ccc2S/C1=C/c1cccc(Cl)c1`: the outcome was inactive.

With `N=c1n(CCN2CCCCC2)c2ccccc2n1CC(=O)c1ccc(Cl)c(Cl)c1`, the compound was classed as inactive.

For `COCCOC(=O)c1c(C)oc2ccc(OC(=O)c3ccco3)cc12`, the compound was classed as inactive.

Take `O=C(Nc1ncc(Cc2ccccc2)s1)C1=NCCN1`: the result was inactive.

In the case of `OCC#CCSc1nnc(-c2ccc(Br)cc2)o1`, the call was inactive.

Turning to `CCN(CC)c1ccc2c(c1)oc(=O)c1c(Cl)cc(=O)oc12`, the result was inactive.

Take `CN(CCOCCOc1ccc(F)cc1)Cc1ccccc1`: the compound was called inactive.

With `CCCCOC(=O)Cn1c(-c2ccccc2)nc2ccccc2c1=O`, the result was inactive.

`CCOC(=O)c1cc(-c2csc(COc3ccc(Cl)cc3)n2)on1`: the call was inactive.

With `NC(=O)C1CCN(C2CC(=O)NC2=O)CC1` (stereo not given), the result was inactive.

`CCC(C)n1c(=S)[nH]c2ccccc2c1=O` (stereo not given): the compound was called inactive.

On to `Nc1ccc2nc3c(c(Cl)c2c1)CCCC3`, for which the result was inactive.

As for `O=C(CCSc1nnc(-c2ccncc2)o1)Nc1ccc(Cl)cc1`, the compound was called inactive.

For the compound `CCC1(O)CC(c2ccccc2)=NN1C(=O)c1ccccc1F` (stereo not given), the outcome was inactive.

In the case of `CCOC(=O)C(C)(C)n1nnc(-c2ccc([N+](=O)[O-])cc2)n1`, the outcome was inactive.

For the compound `Cc1cc(=O)n2cccc(O)c2n1`, the compound was called inactive.

Turning to `O=C(NNc1nc2cc3c(cc2s1)OCCO3)c1ccccc1`, the outcome was inactive.

Consider `C/C(CC(=O)Nc1ccc(N(C)C)cc1)=N\NC(=O)c1ccncc1`, for which the result was inactive.

Consider `NC(=O)c1cccnc1Nc1cccc(F)c1`, for which the call was inactive.

Take `CN(C)CCNc1c2c(c(C#N)c3nc4ccccc4n13)CCCC2`: the call was inactive.

Turning to `CN(C)CCCn1c(=O)n(C2CCCCC2)c(=O)c2c3c(sc21)CCCCC3`, the call was inactive.

For the compound `COc1cc(/C=N/Nc2ccc(Cl)c(C(=O)O)c2)ccc1OC(=O)c1cccs1`, the result was inactive.

With `CC1=NN(C(=O)c2csc(C)c2C)C(O)(C(F)(F)F)C1` (stereo not given), the outcome was inactive.

In the case of `O=C(CCc1ccccc1F)N1CCN(c2ccccc2)CC1`, the outcome was inactive.

Consider `Cc1cc(/C=N\NC(=O)c2cccs2)c(C)n1-c1ccc2ncccc2c1`, for which the compound was classed as inactive.

Regarding `O=c1cc(-c2ccccc2Cl)oc2c([N+](=O)[O-])c(O)cc(O)c12`, the compound was classed as inactive.

As to `CC1CCN(C(=O)COC(=O)c2cc3ccccc3cc2O)CC1`, the result was inactive.

For `O=C(NC(=S)NCCc1ccccc1)c1ccccc1`, the compound was classed as inactive.

For the compound `O=C(CCc1ccccc1)NC1C2CC3CC(C2)CC1C3` (stereo not given), the outcome was inactive.

With `C/C(=N/NC(=O)c1cccc(C)c1)c1c(O)cc(C)oc1=O`, the compound was called inactive.

For `C/C(=N\NC(=O)c1ccncc1)c1cc2ccccc2oc1=O`, the compound was called inactive.

As to `C/C(=N\NC(=O)c1cccc(Cl)c1)C1C(=O)c2ccccc2C1=O`, the result was inactive.

For `O=C1/C(=C/C=C/c2ccccc2)Oc2c1ccc(O)c2CN1CCN(CCO)CC1`, the call was inactive.

On to `O=C(COC(=O)C1CC2C=CC1C2)Nc1ccccc1` (stereo not given), for which the result was inactive.

For `COC(=O)c1cc2c(ccc3ccccc32)oc1=O`, the call was inactive.

`COc1ccc(-c2cc(=O)oc(-c3cccc(C)c3)n2)cc1`: the compound was called inactive.

As to `Cc1nn(-c2ccccc2)nc1C(=O)c1c(C)[nH]n(-c2ccccc2)c1=O`, the result was inactive.

`O=C(OCc1c(Cl)cccc1Cl)c1ccccn1`: the outcome was inactive.

Take `CCOC(=O)c1ccc(COC(=O)c2cc3ccccc3oc2=O)o1`: the outcome was inactive.

With `CC(=O)NCCOC(=O)Nc1sc(=S)n(C)c1C`, the outcome was inactive.

As to `CC1CCN(C(=O)C2COc3ccccc3O2)CC1` (stereo not given), the compound was classed as inactive.

As for `Cc1csc(=Nc2cccnc2)n1CC1CCCCC1`, the compound was classed as inactive.
